Test results taken from PubChem BioAssay (NCI).
Compounds without any hit were thinned out: in the full panel of roughly 83,000, 20% have a hit.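 Activity criterion: percent growth below 10, measured after cells in 96-well plates were exposed to a single compound concentration for 48 hours.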 A number with no mark means an inactive call. Active and inactive are the calls of the source.

How the values were obtained:
Test in all cases: NCI-60 one-dose screen, 48 h (100 = growth as untreated, 0 = no growth, -100 = all killed)
Conditions in all cases: 10 µM unless noted
[1] = test system: DU-145 prostate
[2] = test system: K-562 leukemia
[3] = test system: MALME-3M melanoma
[4] = test system: MDA-MB-231 breast
[5] = test system: RXF 393 renal
[6] = test system: SF-268 CNS
[7] = test system: SF-295 CNS
[8] = test system: SF-539 CNS
[9] = test system: UACC-257 melanoma
[10] = test system: M14 melanoma

Compound | growth [1] | growth [2] | growth [3] | growth [4] | growth [5] | growth [6] | growth [7] | growth [8] | growth [9] | growth [10]
CC(C)=CCC[C@](C)(O)C1CC[C@]2(C)[C@@H]1CC[C@@H]1[C@@]3(C)CC/C(=N\OCCC#N)C(C)(C)[C@@H]3CC[C@]12C (stereo not given in full) | 83.9% | 67.6% | 71.8% | 94.1% | 109% | 87.4% | 97.9% | 91.9% | 86.1% | 88.5%
C=CC(=O)Nc1ccc2ncnc(Nc3cccc(NS(=O)(=O)CCC)c3Cl)c2c1 | 37.8% | 67.2% | 7.81% (active) | 24.3% | 15.1% | 48% | 72.9% | 44.4% | 5.07% (active) | 19.6%
CCN1C(=O)N(CC)C2C1NN=c1s/c(=C\c3ccc([N+](=O)[O-])cc3)c(=O)n12 (stereo not given) | 19.9% | 9.56% (active) | 45.7% | 18.5% | 2.89% (active) | 71.5% | 13.2% | -7.87% (active) | 31.1% | 12%
COC(=O)c1nc(-c2ccccc2)oc1S(=O)(=O)NCC(c1ccc(Cl)cc1)N1CCCCC1 (stereo not given) | 97.9% | 9.15% (active) | 99.1% | 72.2% | 82.7% | 82.5% | 102% | 88.1% | 88% | 38%
C=CCNc1nc(O)c(/C=C2\C=Nc3ncccc32)s1 | 12.7% | 42.1% | 40.2% | 19.8% | -41.3% (active) | -3.26% (active) | 13% | -66.2% (active) | 9.55% (active) | 24.5%
O=C(Nc1ncc(Cc2ccccc2)s1)c1cc(-c2ccccc2)nc2ccccc12 | 110% | 103% | 98% | 104% | 90.5% | 103% | 107% | 101% | 92.9% | 93.3%
Nc1ccc(Cl)c2c(=O)c3ccccc3[nH]c12 | 94.1% | 83.5% | 109% | 91.5% | 80.4% | 92.9% | 76.4% | 83.5% | 74.7% | 91.1%
CC(C)(C)n1cc(-c2ccnc(NCCNS(=O)(=O)c3ccc(C(F)(F)F)cc3)c2)c(-c2ccccc2)n1 | 99.2% | 44.3% | 109% | 92.1% | 87.8% | 95.3% | 83.7% | 82.2% | 104% | 88.8%
COc1ccc(CNc2ccc3nc(CCC4CCCCC4)[nH]c3c2)cc1 | 83.4% | 19.6% | 59.4% | 79.7% | 74.2% | 71.4% | 91% | 76.4% | 75.3% | 75.7%
CCOC(=O)c1c(C)nc2c(c1N)C(=O)C(=O)N2CCc1ccc(OC)c(OC)c1 | 89.7% | 25.6% | 79.1% | 80.4% | 83.8% | 78.7% | 63.3% | 70% | 46.8% | 70.6%
COc1cc2cc(Oc3ccc(NC(=O)Nc4ccc(F)c(C(F)(F)F)c4)cc3)c(C)nc2cc1OCCN1CCCCC1 | -24.2% (active) | -34.7% (active) | -87.9% (active) | 27.6% | 59.5% | 76.6% | 72.8% | 75.3% | -52.5% (active) | -86.8% (active)
CN1CCN(Cc2ccc(NC(=O)c3cncc(C#Cc4cnc(N)c5ccc(C#N)cc45)c3)cc2C(F)(F)F)CC1 | -7.64% (active) | 0.252% (active) | -72.6% (active) | -81.7% (active) | -90.7% (active) | -69.4% (active) | 38.8% | -57.6% (active) | 6.11% (active) | -83.9% (active)
CCN(CC)CCCNC(=O)c1c2c(n3ccccc13)C(=O)c1ncccc1C2=O | -94.9% (active) | -33.7% (active) | -93% (active) | -0.531% (active) | -35.9% (active) | -3.91% (active) | -22.1% (active) | -63% (active) | -90.1% (active) | -84.1% (active)
C#CCOc1cccc(Nc2ncnc3c(NC(=O)CCl)cccc23)c1 | 58.9% | -21.7% (active) | -74.7% (active) | -25.6% (active) | 56.2% | 3.94% (active) | 95.6% | -91.3% (active) | 56.9% | 5.19% (active)
Cc1[nH]c(C(=O)Nc2ccccc2OC2CCNC2)c(Cl)c1Cl (stereo not given) | 93.5% | 52.2% | 97.5% | 54.4% | 76.8% | 75.7% | 95.5% | 85.6% | 107% | 98.5%
Nc1ncnc2c1N=C(c1ccc([N+](=O)[O-])cc1)CC(c1ccc3c(c1)OCO3)N2 (stereo not given) | 94.6% | 93.4% | 107% | 75% | 75.6% | 90.1% | 67.5% | 85.7% | 116% | 119%
CC(=O)c1c(/C=C/c2ccc(C)cc2)c2ccccc2[nH]c1=O | 94.9% | 90.6% | 121% | 91.7% | 104% | 75.5% | 103% | 86.2% | 81.1% | 104%
COc1cccc(NC(=O)c2sc3nc(C)c(C(=O)c4ccccc4)cc3c2N)c1 | 99.9% | 64.4% | 81.5% | 91.6% | 85.8% | 87.6% | 67.3% | 86.5% | 81.5% | 80.6%
CC1(C)CC[C@]2(CO)CC[C@]3(C)[C@H](CC[C@@H]4[C@@]5(C)CC[C@H](O)C(C)(C)[C@@H]5CC[C@]43C)[C@H]2[C@H]1O | 77.7% | 83.9% | 78.1% | 26.5% | 61.1% | 83.7% | 86.4% | 12.8% | 104% | 99.7%
COC(=O)[C@H]1Cc2c([nH]c3ccccc23)[C@H](c2ccc3c(c2)OCO3)N1 | 101% | 99.3% | 99.8% | 98.5% | 109% | 96.3% | 99.8% | 92.8% | 107% | 108%
O=C1/C(=C/c2cccc(Br)c2)COc2ccc(O)c(O)c21 | -7.02% (active) | 10.3% | -44.9% (active) | -26.7% (active) | -56.5% (active) | -23.9% (active) | 34.8% | -85.4% (active) | 10.9% | -5.09% (active)
O=c1ccc2c(ccc3ncccc32)o1 | 117% | 113% | 121% | 120% | 95% | 113% | 90.4% | 106% | 110% | 128%
CN(C)c1ccc(Cc2cc(-c3ccccc3)nn(C/C(=N/O)c3ccccc3)c2=O)cc1 | 91.8% | 29.5% | 66.2% | 54% | 61.4% | 55.8% | 45.5% | 84.3% | 62.8% | 57%
O=C1C(c2c(O)[nH]c3ncccc23)=Nc2ccccc21 | 81.2% | 85.5% | 139% | 78.3% | 71.2% | 84.4% | 102% | 90.9% | 96.5% | 93.7%
[2H]C([2H])([2H])Oc1c(F)cccc1/C=C/C(=O)/C=C(O)/C=C/c1cccc(F)c1OC([2H])([2H])[2H] | 103% | 107% | 100% | 109% | 106% | 90.5% | 102% | 101% | 82.7% | 92.9%
O=S(=O)(c1ccc(NCSc2nc3ccccc3s2)cc1)c1ccc(NCSc2nc3ccccc3s2)cc1 | 106% | 77.3% | 90.5% | 86.4% | 99.1% | 97.5% | 98.6% | 103% | 94.7% | 96.1%
